The results in this text go back to the supplement of paper PMC8007513.

The structures appear in SMILES notation. Where a name gives a salt, the structure may show the parent alone. ± gives the standard error. About 130 (10%) of roughly 1,300 compounds showed an effect of 50% or more. The entries come from a sample that favours strong results as a whole.

The test system of this assay is Trichoderma virens ATCC 9645. Briefly: growth yield (OD600) with compound + IPBC relative to untreated control; higher = less growth inhibition. The conditions noted are these: compound concentration: 100 uM, IPBC concentration: 200 ng/ml. The method in brief: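 Plates were read for OD600 at 40 h and 72 h after Trichoderma virens ATCC 9645 spores (15,000 spores ml^−1 in potato dextrose broth) were grown at 30 °C with library compounds at 100 μM final, with or without a biocide at 200 ng ml^−1. Growth is stated relative to the control with neither agent, as the mean of duplicate screens.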

With `CCCCCCC[N+](CC)(CC)CCCCc1ccc(Cl)cc1` [Clofilium tosylate] + CCCCNC(=O)OCC#CI [3-iodo-2-propynyl butylcarbamate (IPBC)], the growth yield by setting is: (40 h) 13.5 ± 5.9%; (72 h) 74.46 ± 0.42%.

As for `N[C@@H]1C[C@H]1c1ccccc1` [Tranylcypromine hydrochloride] + CCCCNC(=O)OCC#CI [3-iodo-2-propynyl butylcarbamate (IPBC)], the growth yield (40 h) turned out to be 99.6 ± 1.8% and the growth yield (72 h) is 104 ± 3.7%.

Take `N=C(N)N1CCc2ccccc2C1` [Debrisoquin sulfate] + CCCCNC(=O)OCC#CI [3-iodo-2-propynyl butylcarbamate (IPBC)]: the growth yield runs as follows: (40 h) 92.3 ± 15%; (72 h) 96.9 ± 8%.

As for `COc1ccc2cc([C@H](C)C(=O)O)ccc2c1` [(S)-Naproxen] + CCCCNC(=O)OCC#CI [3-iodo-2-propynyl butylcarbamate (IPBC)], the growth yield is, setting by setting: (40 h) 61.3 ± 1.9%; (72 h) 78.6 ± 1.1%.

Take `COc1ccc2cc([C@@H](C)C(=O)O)ccc2c1` [(R) -Naproxen sodium salt] + CCCCNC(=O)OCC#CI [3-iodo-2-propynyl butylcarbamate (IPBC)]: the growth yield (40 h) is 67.7 ± 2.2% and the growth yield (72 h) came to 81.5 ± 3.5%.

For `COc1ccc2cc(CCC(C)=O)ccc2c1` [Nabumetone] + CCCCNC(=O)OCC#CI [3-iodo-2-propynyl butylcarbamate (IPBC)], the growth yield is, setting by setting: (40 h) 39.7 ± 1.6%; (72 h) 67.1 ± 1.5%.

Consider `c1ccc2c(c1)Nc1ccccc1S2` [Phenothiazine] + CCCCNC(=O)OCC#CI [3-iodo-2-propynyl butylcarbamate (IPBC)], for which the growth yield was found to be 34.8 ± 2.7% (40 h) and 51.3 ± 1.6% (72 h).

As for `CC(C)(C#N)c1cc(Cn2cncn2)cc(C(C)(C)C#N)c1` [Anastrozole] + CCCCNC(=O)OCC#CI [3-iodo-2-propynyl butylcarbamate (IPBC)], the growth yield runs as follows: (40 h) 105 ± 3.8%; (72 h) 98.9 ± 2.2%.

For the molecule `CN(C)c1ccc(O)c2c1C[C@H]1C[C@H]3[C@H](N(C)C)C(O)=C(C(N)=O)C(=O)[C@@]3(O)C(O)=C1C2=O` [Minocycline hydrochloride] + CCCCNC(=O)OCC#CI [3-iodo-2-propynyl butylcarbamate (IPBC)], the growth yield was 58.1 ± 2.2% (40 h) and 84.6 ± 4.7% (72 h).

Consider `COc1ccc(OC)c(C(O)C(C)N)c1` (centres undefined) [Methoxamine hydrochloride] + CCCCNC(=O)OCC#CI [3-iodo-2-propynyl butylcarbamate (IPBC)], for which the growth yield is 87.4 ± 7.3% (40 h) and 92.4 ± 5.3% (72 h).

`COc1ccc(C(=O)N2CCCC2=O)cc1` [Aniracetam] + CCCCNC(=O)OCC#CI [3-iodo-2-propynyl butylcarbamate (IPBC)]: the growth yield by setting is: (40 h) 83.7 ± 4.3%; (72 h) 87.3 ± 3.1%.

With `O=C1Nc2ccc(Cl)cc2[C@@](C#CC2CC2)(C(F)(F)F)O1` [Efavirenz] + CCCCNC(=O)OCC#CI [3-iodo-2-propynyl butylcarbamate (IPBC)], the growth yield (40 h) was found to be 39.4 ± 2.9% and the growth yield (72 h) was 73.1 ± 8.1%.

For the molecule `C/C(=C\C(=O)OCCCCCCCCC(=O)O)C[C@@H]1OC[C@H](C[C@@H]2O[C@H]2[C@@H](C)[C@H](C)O)[C@@H](O)[C@H]1O` [Mupirocin] + CCCCNC(=O)OCC#CI [3-iodo-2-propynyl butylcarbamate (IPBC)], the growth yield reads like this: (40 h) 6.51 ± 1.4%; (72 h) 43.4 ± 5.7%.

Regarding `O=C1CCc2ccc(OCCCCN3CCN(c4cccc(Cl)c4Cl)CC3)cc2N1` [Aripiprazole] + CCCCNC(=O)OCC#CI [3-iodo-2-propynyl butylcarbamate (IPBC)], the growth yield reads like this: (40 h) 81.8 ± 2.1%; (72 h) 94.2 ± 1.5%.

Take `NS(=O)(=O)c1cc(C(=O)O)cc(N2CCCC2)c1Oc1ccccc1` [Piretanide] + CCCCNC(=O)OCC#CI [3-iodo-2-propynyl butylcarbamate (IPBC)]: the growth yield is 98.3 ± 13% (40 h) and 101 ± 6.5% (72 h).

`CC(=O)Oc1ccc(C(c2ccc(OC(C)=O)cc2)c2ccccn2)cc1` [Bisacodyl] + CCCCNC(=O)OCC#CI [3-iodo-2-propynyl butylcarbamate (IPBC)]: the growth yield is 76.2 ± 2.2% (40 h) and 86.8 ± 2.1% (72 h).

For `CC[C@H]1OC(=O)[C@H](C)[C@@H](O[C@H]2C[C@@](C)(OC)[C@@H](O)[C@H](C)O2)[C@H](C)[C@@H](O[C@@H]2O[C@H](C)C[C@H](N(C)C)[C@H]2O)[C@](C)(O)C[C@@H](C)[C@@H]2N[C@@H](COCCOC)O[C@H]([C@H]2C)[C@]1(C)O` [Dirithromycin] + CCCCNC(=O)OCC#CI [3-iodo-2-propynyl butylcarbamate (IPBC)], the growth yield was 89 ± 9.5% (40 h) and 94.9 ± 6.4% (72 h).

`N=C(N)NS(=O)(=O)c1ccc(N)cc1` [Sulfaguanidine] + CCCCNC(=O)OCC#CI [3-iodo-2-propynyl butylcarbamate (IPBC)]: the growth yield by setting is: (40 h) 89.6 ± 2.5%; (72 h) 92.4 ± 2.6%.

On to `Cc1cccc(C)c1OCC(=O)N[C@@H](Cc1ccccc1)[C@@H](O)C[C@H](Cc1ccccc1)NC(=O)[C@H](C(C)C)N1CCCNC1=O` [Lopinavir] + CCCCNC(=O)OCC#CI [3-iodo-2-propynyl butylcarbamate (IPBC)], for which the growth yield reads like this: (40 h) 108 ± 5.4%; (72 h) 111 ± 5.1%.

With `O=C(NCC(O)CO)c1c(I)c(C(=O)NCC(O)CO)c(I)c(N(CCO)C(=O)CO)c1I` (centres undefined) [Ioversol] + CCCCNC(=O)OCC#CI [3-iodo-2-propynyl butylcarbamate (IPBC)], the growth yield came out at 103 ± 18% (40 h) and 98 ± 13% (72 h).

As for `C#C[C@]1(O)CC[C@H]2[C@@H]3CCC4=CC(=O)CC[C@@H]4[C@H]3CC[C@@]21C` [Norethindrone] + CCCCNC(=O)OCC#CI [3-iodo-2-propynyl butylcarbamate (IPBC)], the growth yield worked out at 55.1 ± 1.4% (40 h) and 83.06 ± 0.63% (72 h).

On to `OCCN(CCO)c1nc(N2CCCCC2)c2nc(N(CCO)CCO)nc(N3CCCCC3)c2n1` [Dipyridamole] + CCCCNC(=O)OCC#CI [3-iodo-2-propynyl butylcarbamate (IPBC)], for which the growth yield runs as follows: (40 h) 44.5 ± 1.6%; (72 h) 57.37 ± 0.52%.

As to `CN[C@H](CC(C)C)C(=O)N[C@H]1C(=O)N[C@@H](CC(N)=O)C(=O)N[C@H]2C(=O)N[C@H]3C(=O)N[C@H](C(=O)N[C@H](C(=O)O)c4cc(O)cc(O)c4-c4cc3ccc4O)[C@H](O)c3ccc(c(Cl)c3)Oc3cc2cc(c3O[C@@H]2O[C@H](CO)[C@@H](O)[C@H](O)[C@H]2O[C@H]2C[C@](C)(N)[C@H](O)[C@H](C)O2)Oc2ccc(cc2Cl)[C@H]1O` [Vancomycin hydrochloride] + CCCCNC(=O)OCC#CI [3-iodo-2-propynyl butylcarbamate (IPBC)], the growth yield was determined as 84.2 ± 0.95% (40 h) and 98.27 ± 0.52% (72 h).

Regarding `Cc1cccc(N(C)C(=S)Oc2ccc3ccccc3c2)c1` [Tolnaftate] + CCCCNC(=O)OCC#CI [3-iodo-2-propynyl butylcarbamate (IPBC)], the growth yield stood at 0% (40 h) and 35.9 ± 0.84% (72 h).

For `CC(C)(C)C(=O)OCOC(=O)[C@@H]1N2C(=O)[C@@H](NC(=O)[C@H](N)c3ccccc3)[C@H]2SC1(C)C` [Pivampicillin] + CCCCNC(=O)OCC#CI [3-iodo-2-propynyl butylcarbamate (IPBC)], the growth yield (40 h) worked out at 125 ± 1.3% and the growth yield (72 h) was 119.9 ± 0.73%.

As to `CCCCCOC(=O)Nc1nc(=O)n([C@@H]2O[C@H](C)[C@@H](O)[C@H]2O)cc1F` [Capecitabine] + CCCCNC(=O)OCC#CI [3-iodo-2-propynyl butylcarbamate (IPBC)], the growth yield reads like this: (40 h) 99.28 ± 0.48%; (72 h) 98.58 ± 0.84%.

As for `CN(C)/N=N/c1[nH]cnc1C(N)=O` [Dacarbazine] + CCCCNC(=O)OCC#CI [3-iodo-2-propynyl butylcarbamate (IPBC)], the growth yield by setting is: (40 h) 86.25 ± 0.48%; (72 h) 93.03 ± 0.52%.

As to `O=C([O-])c1ccccc1-c1c2cc(Br)c(=O)cc-2oc2[c]([Hg+])c([O-])c(Br)cc12.[Na+].[Na+].[OH-]` [Merbromin] + CCCCNC(=O)OCC#CI [3-iodo-2-propynyl butylcarbamate (IPBC)], the growth yield runs as follows: (40 h) 5.4 ± 0.64%; (72 h) 3.99 ± 0.21%.

For the molecule `COc1ccc([C@@H]2CC(=O)c3c(O)cc(O[C@@H]4O[C@H](CO[C@@H]5O[C@@H](C)[C@H](O)[C@@H](O)[C@H]5O)[C@@H](O)[C@H](O)[C@H]4O)cc3O2)cc1O` [Hesperidin] + CCCCNC(=O)OCC#CI [3-iodo-2-propynyl butylcarbamate (IPBC)], the growth yield (40 h) came out at 86.41 ± 0.64% and the growth yield (72 h) was 92.6 ± 2.2%.

`C[C@@H](O[C@H]1OCCN(Cc2n[nH]c(=O)[nH]2)[C@H]1c1ccc(F)cc1)c1cc(C(F)(F)F)cc(C(F)(F)F)c1` [Aprepitant] + CCCCNC(=O)OCC#CI [3-iodo-2-propynyl butylcarbamate (IPBC)]: the growth yield (40 h) was 113 ± 12% and the growth yield (72 h) came out at 104 ± 8.8%.

As to `CNCCc1ccccn1` [Betahistine mesylate] + CCCCNC(=O)OCC#CI [3-iodo-2-propynyl butylcarbamate (IPBC)], the growth yield runs as follows: (40 h) 88 ± 8.3%; (72 h) 92 ± 5.6%.

For `O=C(NCNC(=O)NC1C(=O)NC(=O)N1CO)NC1C(=O)NC(=O)N1CO` (centres undefined) [Imidurea] + CCCCNC(=O)OCC#CI [3-iodo-2-propynyl butylcarbamate (IPBC)], the growth yield (40 h) stood at 89 ± 7% and the growth yield (72 h) is 92.5 ± 5.5%.

For `CCCc1cc(=O)[nH]c(=S)[nH]1` [Propylthiouracil] + CCCCNC(=O)OCC#CI [3-iodo-2-propynyl butylcarbamate (IPBC)], the growth yield (40 h) came out at 90.1 ± 11% and the growth yield (72 h) stood at 93 ± 6.4%.

For the molecule `CCCCCCNC(=O)n1cc(F)c(=O)[nH]c1=O` [Carmofur] + CCCCNC(=O)OCC#CI [3-iodo-2-propynyl butylcarbamate (IPBC)], the growth yield reads like this: (40 h) 21.9 ± 0.95%; (72 h) 31.4 ± 0.32%.

For `CC(C(=O)O)c1ccc(C(=O)c2ccccc2)s1` (centres undefined) [Tiaprofenic acid] + CCCCNC(=O)OCC#CI [3-iodo-2-propynyl butylcarbamate (IPBC)], the growth yield is, setting by setting: (40 h) 77.83 ± 0.32%; (72 h) 83.38 ± 0.32%.

On to `CCCCN(CCCC)CCC(O)c1cc2c(Cl)cc(Cl)cc2c2cc(C(F)(F)F)ccc12` (centres undefined) [Halofantrine hydrochloride] + CCCCNC(=O)OCC#CI [3-iodo-2-propynyl butylcarbamate (IPBC)], for which the growth yield (40 h) is 13.8 ± 0.16% and the growth yield (72 h) is 7.66 ± 1.1%.

As to `CCN1CCCC(OC(=O)C(c2ccccc2)c2ccccc2)C1` (centres undefined) [Piperidolate hydrochloride] + CCCCNC(=O)OCC#CI [3-iodo-2-propynyl butylcarbamate (IPBC)], the growth yield is 85.5 ± 1.6% (40 h) and 94.08 ± 0.73% (72 h).
